High-throughput results (PubChem)
PrPC surface inh – inhibitors of human cell surface prion protein PrPC, primary screen, cell-based, TR-FRET. Major prion protein (Homo sapiens), P04156. TR-FRET read-out. inhibition, % at 13.8 µM. hit rate 0.43% among 370,000. AID 720596, 2013; in the data active means inhibition above about 24%; further: 0% = median of the test wells and 100% = reference compound wells
3CLpro inhibitor – SARS-CoV 3CLpro protease inhibitors, primary screen, biochemical, quenched FRET; Replicase polyprotein 1ab (Severe acute respiratory syndrome coronavirus), P0C6X7; hit rate 0.14% among 290,000; recombinant SARS-CoV 3CLpro, quenched FRET peptide cleavage; inhibition, % at 6 µM; in the data active means inhibition above about 12%
VHR inh abs – VHR1 phosphatase inhibitors, primary screen, biochemical, absorbance, uHTS; Dual specificity protein phosphatase 3 (Homo sapiens), P51452; recombinant VHR phosphatase, pNPP absorbance; inhibition, % at 13.3 µM; hit rate 0.52% among 290,000; AID 1654, 2009; in the data active means inhibition above about 50%
Target sequence (P51452 whole entry, looked up): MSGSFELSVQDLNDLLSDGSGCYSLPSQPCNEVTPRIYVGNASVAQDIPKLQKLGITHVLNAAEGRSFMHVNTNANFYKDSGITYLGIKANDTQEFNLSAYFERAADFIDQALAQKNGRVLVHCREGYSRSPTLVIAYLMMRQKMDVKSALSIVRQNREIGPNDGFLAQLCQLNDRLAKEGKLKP
MazEF act – activators of E. coli MazEF toxin-antitoxin RNase, primary screen, biochemical, fluorescence, uHTS | hit rate 0.32% among 350,000 | FAM/BHQ RNA-DNA oligo cleavage fluorescence, 5 h | AID 504720, 2011 | activation, % at 20 µM | Endoribonuclease toxin MazF (Escherichia coli (strain K12)), P0AE70; in the data active means activation above about 50%
Target sequence (P0AE70 whole entry, looked up): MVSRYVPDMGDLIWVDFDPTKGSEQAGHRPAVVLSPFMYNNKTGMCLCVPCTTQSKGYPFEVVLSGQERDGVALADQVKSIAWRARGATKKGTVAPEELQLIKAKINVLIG
Mtb hypoxia inh – PubChem AID 1159583. hit rate 0.1% among 300,000. M. tuberculosis hypoxia-regulated fluorescent reporter, fluorescence. fluorescence inhibition, % (no concentration beside the values); in the data active means fluorescence inhibition mostly above about 23%, no sharp cut-off; inactive means mostly below about 17%
PrP UTR inh – inhibition of PrP 5' UTR reporter expression; cell-based PrP 5' UTR mRNA reporter, plate reader; inhibition, % (test concentration not listed); hit rate 0.35% among 340,000; in the data active means inhibition above about 52%; further: 0 = median of the neutral control wells
The depositor's hits bear a star; . = no result shown; + = active, no number. Only some compounds are listed: those with a hit (about 1.5% of all), similar ones and a draw of the others.

SMILES	PrPC surface inh	3CLpro inhibitor	VHR inh abs	MazEF act	Mtb hypoxia inh	PrP UTR inh
COc1ccc(C(=O)Nc2cccc(C(=O)NCc3ccccc3)c2)cc1	16	-2	26	-2	12	-23
CCCN1CCC(=O)N([C@H](COc2ccccc2)c2ccccc2)CC1	-5	-1	55*	0	.	-3
CCOC(=O)C1C2COc3ccccc3C2N2C(=O)c3c(C)cc(C)cc3NC(=O)[C@@]12C (stereo partly specified)	.	.	.	.	-3	.
N#CCC(Cc1ccccc1)N1CCN(Cc2ccccc2)CCC1=O (stereo unspecified)	.	.	.	.	9	.
COc1ccc(C2CC(=O)C=C(c3ccccc3-c3ccccc3)C2)cc1 (stereo unspecified)	.	.	.	.	7	.
N=c1n(CC(=O)c2ccc([N+](=O)[O-])cc2)c2ccccc2n1Cc1ccc(Cl)cc1	-3	2	22	178*	2	1
CC(C)NC(=O)N(C)CC1Oc2ccc(NC(=O)C3CCCCC3)cc2C(=O)N(C(C)CO)CC1C (stereo unspecified)	.	.	.	.	-9	.
CN(C)C1C(=O)C(C(N)=O)=C(O)C2(O)C(=O)C3=C(O)c4c(O)cccc4C(C)(O)C3C(O)C12 (stereo unspecified)	3	-1	10	-3	.	-4
N#Cc1ccc(-c2cccnc2)nc1SCC(=O)c1ccccc1	-2	0	-6	+	-1	-80
C#CCOCCOCCOCCNc1nc(N2CCN(C(=O)Cn3cc(CC(C)O)nn3)CC2)nc(N2CCN(C(=O)C(C(C)CC)n3cc(CCCN=C(N)N)nn3)CC2)n1 (stereo unspecified)	.	.	.	.	-4	.
COc1ccc(C2C=CCN(C(=O)NC34CC5CC(CC(C5)C3)C4)CC(=O)N2Cc2ccc(F)cc2)cc1 (stereo unspecified)	.	.	.	.	7	.
COc1ccc(CCNC(=O)c2cc3c(=O)n4ccccc4nc3n(Cc3ccco3)c2=N)cc1OC	-26	-7	20	10	39*	-16
Cc1ccc(S(=O)(=O)N2CCOCC2)cc1C(=O)OCC(=O)NC1CC1	5	.	.	11	33*	5
CCN1/C(=C/c2ccc3cc(C)ccc3[n+]2CC)Sc2ccccc21	-10	-19	-4	69*	.	25
Oc1ccc(CN2CCCCC2)c2cccnc12	-4	1	4	2	13	-21
Cc1ccc(N(Cc2ccc(C(=O)NC3CCCCC3)cc2)S(C)(=O)=O)cc1C	3	-2	-8	51*	5	-7
Cc1nc2ccc3nc(NC(=O)c4ccc5c(c4)OCCO5)sc3c2s1	4	-2	7	-38	0	-37
COc1ccc(-[n+]2c(-c3ccccc3)cc(-c3ccc(C)cc3)cc2-c2ccccc2)cc1	29*	-1	15	-11	.	-13
CN1CCC(=O)N([C@H](CC#N)c2ccccc2)CC1	-2	-2	52*	3	.	-13
Cc1ccc(OCC(=O)Nc2ccccc2N2CCOCC2)c(C)c1	11	3	52*	-2	8	3
CC(C)Cn1c(=O)c(C(=O)Nc2ccncc2)c(O)c2ccccc21	-1	.	.	-102	42*	-4
CC(C)CC(NC(=O)OC(C)(C)C)c1cn(C(CCC(=O)OC(C)(C)C)C(=O)N2CCN(C(=O)OC(C)(C)C)CC2)nn1 (stereo unspecified)	.	.	.	.	3	.
O=C(Cn1ccc(C(F)(F)F)n1)NN=Cc1cccs1	.	.	.	.	-3	.
Cc1nc2ccccn2c1C(O)=C1C(=O)C(=O)N(CCN2CCOCC2)C1c1ccncc1 (stereo unspecified)	.	.	.	.	6	.
Cc1ccc2cc3c(N)c(C(=O)Nc4c(C)[nH]c(=O)[nH]c4=O)sc3nc2c1	-1	-4	1	205*	.	-16
SMILES	PrPC surface inh	3CLpro inhibitor	VHR inh abs	MazEF act	Mtb hypoxia inh	PrP UTR inh
COc1ccc(C2C(C#N)=C(N)Oc3cc(N)ccc32)cc1 (stereo unspecified)	-6	3	56*	9	7	-18
CC(C)c1ccc(NC(=O)CSc2n[nH]c(=O)n2-c2cccnc2)cc1	0	-1	-3	0	2	-3
CN(C)C(=O)CSc1ncnc2scc(-c3ccccc3)c12	5	2	4	0	13	-23
COc1ccc(-c2nn3c(-c4n[nH]c5c4CCC5)nnc3s2)cc1	13	.	.	.	.	.
Cc1ccc(C(C)NC(=O)c2ccc3c(c2)OCCO3)cc1C (stereo unspecified)	0	0	55*	7	15	-28
COc1cc(/C=N/NC(=O)c2cc[n+]([O-])cc2)cc(OC)c1OC	-5	-1	56*	2	.	-1
CCC(C)NC(=O)NCc1ccccc1F (stereo unspecified)	-1	0	56*	3	16	-24
COc1ccc2oc(=O)c(C(=O)NC3CCCCCC3)cc2c1	1	-2	50*	-4	4	-53
